Results filed as inconclusive are left out. This is one part of the list. The source made the active and inactive calls. Unless noted, the call rests on the fitted dose curve; in most records, active means well fitted curve in the direction sought with a large enough effect; inconclusive means small, poorly fitted or top-dose-only effect, or another doubt; inactive means no such curve, though single readings can be large; an effect the other way counts as inactive or inconclusive.
Assays:
[1] = biological target: Rap guanine nucleotide exchange factor 3 (Homo sapiens) (UniProt O95398); assay: Confirmatory qHTS for antagonist of cAMP-regulated guanine nucleotide exchange factor 3 (EPAC1) (AID 1645880); further: nearly all actives have a fitted effect of over 55% in size; further: potency means the concentration at half of the fitted maximal effect
Method in brief: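 Nucleotide exchange uses 100 nM EPAC1, 250 nM RAP1B-BODIPY-GDP and 50 uM GDP, with compounds in a concentration-titration series. After 5 min at room temperature, fluorescence (480 nm ex/540 nm em) is read every 5 min for 30 min. Data are normalized to control ATA and DMSO.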

[2] = biological target: Rap guanine nucleotide exchange factor 3 (Homo sapiens) (UniProt O95398); assay: Confirmatory qHTS for agonist of cAMP-regulated guanine nucleotide exchange factor 3 (EPAC1) (AID 1645881); further: nearly all actives have a fitted effect of over 75% in size; further: potency means the concentration at half of the fitted maximal effect;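 on activation: EPAC1 catalysed release of BODIPY-GDP from Rap1B seen as fluorescence loss; 100% = effect of cAMP agonist control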
[3] = biological target: Rap guanine nucleotide exchange factor 4 (Homo sapiens) (UniProt Q8WZA2); assay: Confirmatory qHTS for agonist of cAMP-regulated guanine nucleotide exchange factor 4 (EPAC2) (AID 1645884);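 further: nucleotide exchange releases bodipy-GDP from Rap1 and this lowers its fluorescence; nearly all actives have a fitted effect of over 65% in size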; further: potency means the concentration at half of the fitted maximal effect; on activation: on the % scale 0 is the no-effect control and ±100 the full control effect
[4] = biological target: Rap guanine nucleotide exchange factor 4 (Homo sapiens) (UniProt Q8WZA2); assay: Confirmatory qHTS for antagonist of cAMP-regulated guanine nucleotide exchange factor 4 (EPAC2) (AID 1645885); further: nearly all actives have a fitted effect of over 25% in size; further: potency means the concentration at half of the fitted maximal effect
[5] = biological target: Rap guanine nucleotide exchange factor 3 (Homo sapiens) (UniProt O95398); assay: Counterscreen qHTS for antagonist of cAMP-regulated guanine nucleotide exchange factor 3 (EPAC1) (AID 1645888);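 further: fluorescence loss as bound BODIPY-GDP is released from Rap1B; % of control where 0% means no effect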
Method in brief: (§1)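 Measured: fluorescence of BODIPY-GDP bound to Rap1B, which falls as exchange proceeds. Conditions include 50 uM competing GDP, 5 and 30 min reads, and a later cAMP challenge for antagonist detection.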

[6] = biological target: Rap guanine nucleotide exchange factor 3 (Homo sapiens) (UniProt O95398); assay: Counterscreen qHTS for agonist of cAMP-regulated guanine nucleotide exchange factor 3 (EPAC1) (AID 1645889); further: nearly all actives have a fitted effect of over 40% in size; further: potency means the concentration at half of the fitted maximal effect; on activation: % of control where 0% means no effect
Method in brief: as §1

[7] = AP1 Signaling Pathway (AID 357; active means well fitted curve in either direction with a large enough effect, not every such curve was filed as active;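 further: ME-180 reporter cells stimulated with EGF at its EC50 level; on the % scale 0 is the no-effect control and ±100 the full control effect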)
Method in brief: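 Modulation of EGF-driven AP-1 transcription was assessed with a beta-lactamase reporter in ME-180 cells. Compound and EC50 EGF were co-incubated 5 hours at 37 °C before 2.5-hour CCF4 loading at room temperature and dual-emission reading.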

[8] = NFAT Signaling Pathway (AID 444; active means well fitted curve in either direction with a large enough effect, not every such curve was filed as active;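 further: carbachol stimulus at about its EC50 of 1 µM final; on the % scale 0 is the no-effect control and ±100 the full control effect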); settings: Jurkat NFAT-bla M1, carbachol, beta-lactamase ratio, 5 h; at 17.2 µM (top of the series)
Method in brief: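 Jurkat cells carrying an NFAT-driven β-lactamase reporter and co-transfected muscarinic M1 receptor were treated with compound plus carbachol (1 uM final, an EC50 level) for 5 h at 37 °C. CCF4 loading followed for 1 h at RT; 460/530 nm ratio gave %activity.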

[9] = Stat Signaling Pathway (AID 446; active means well fitted curve in either direction with a large enough effect, not every such curve was filed as active;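 further: ME-180 cervical cancer cells given 40 pM IL-6 alongside compound; SIE-controlled beta-lactamase reporter measured as 460/530 nm FRET emission ratio; on the % scale 0 is the no-effect control and ±100 the full control effect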)
Method in brief: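 IL-6/STAT signaling read in ME-180 cells via an SIE beta-lactamase reporter. Stimulus was 40 pM IL-6 (its AC50) for 5 hrs, so both activation and inhibition register.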

[10] = biological target: Glucocorticoid receptor (Homo sapiens) (UniProt P04150); assay: GR-GFP Redistribution (AID 450;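 active means compounds whose dose series gives a full or clear partial fitted curve of increased nuclear translocation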; further: potency means the concentration at half of the fitted maximal effect); settings: U2OS GR-GFP nuclear translocation, laser cytometry, 2 h
[11] = biological target: DNA polymerase kappa (Homo sapiens) (UniProt Q9UBT6); assay: qHTS for Inhibitors of Polymerase Kappa: Confirmatory Assay for Cherry-picked Compounds (AID 720501); settings: purified Pol-kappa, fluorescent strand-displacement substrate; further: potency means the concentration at half of the fitted maximal effect
Method in brief: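 Human Pol-kappa, dispensed at 10 nM, was preincubated with compounds for 15 min at room temperature. Reactions were started with primer/template substrate (50 nM final) carrying a TAMRA reporter strand and BHQ-2-quenched template, and fluorescence (ex 525/em 598 nm) was read at 0 and 10 min.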

[12] = biological target: DNA polymerase eta (Homo sapiens) (UniProt Q9Y253); assay: qHTS for Inhibitors of Polymerase Eta: Confirmatory Assay for Cherry-picked Compounds (AID 720502); settings: Pol eta primer extension, TAMRA/BHQ fluorescence, 10 min; further: potency means the concentration at half of the fitted maximal effect
Method in brief: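 The reaction starts with 50 nM final labeled DNA substrate added to Pol eta (10 nM) that had sat with compound for 15 min. TAMRA emission at 598 nm is read at 0 and 10 min.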

Rap guanine nucleotide exchange factor 3 (Homo sapiens), sequence (O95398 whole entry, looked up): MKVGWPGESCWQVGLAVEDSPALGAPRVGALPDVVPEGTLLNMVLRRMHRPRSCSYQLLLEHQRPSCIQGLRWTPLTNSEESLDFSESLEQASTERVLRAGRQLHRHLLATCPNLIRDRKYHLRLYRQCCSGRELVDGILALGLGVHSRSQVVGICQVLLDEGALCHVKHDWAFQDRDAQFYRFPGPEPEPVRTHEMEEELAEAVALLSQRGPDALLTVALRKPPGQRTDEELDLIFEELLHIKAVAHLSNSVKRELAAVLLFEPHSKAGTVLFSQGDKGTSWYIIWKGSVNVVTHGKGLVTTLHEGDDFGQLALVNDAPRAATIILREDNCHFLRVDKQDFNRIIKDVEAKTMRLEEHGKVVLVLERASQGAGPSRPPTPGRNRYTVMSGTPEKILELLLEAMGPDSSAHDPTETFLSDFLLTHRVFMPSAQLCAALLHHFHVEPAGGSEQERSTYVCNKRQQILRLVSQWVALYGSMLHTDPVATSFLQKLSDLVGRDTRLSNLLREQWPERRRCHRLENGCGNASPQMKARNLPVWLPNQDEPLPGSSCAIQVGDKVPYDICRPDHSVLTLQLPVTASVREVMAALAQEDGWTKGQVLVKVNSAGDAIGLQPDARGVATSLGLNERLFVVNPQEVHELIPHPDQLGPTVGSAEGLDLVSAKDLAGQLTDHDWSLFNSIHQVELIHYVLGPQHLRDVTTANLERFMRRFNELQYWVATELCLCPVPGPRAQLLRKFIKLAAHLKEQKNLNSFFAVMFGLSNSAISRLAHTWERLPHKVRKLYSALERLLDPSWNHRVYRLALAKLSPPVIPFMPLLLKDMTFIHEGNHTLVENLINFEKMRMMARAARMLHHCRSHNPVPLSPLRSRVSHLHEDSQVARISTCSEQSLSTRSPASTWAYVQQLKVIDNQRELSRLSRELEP
Rap guanine nucleotide exchange factor 4 (Homo sapiens), sequence (Q8WZA2 whole entry, looked up): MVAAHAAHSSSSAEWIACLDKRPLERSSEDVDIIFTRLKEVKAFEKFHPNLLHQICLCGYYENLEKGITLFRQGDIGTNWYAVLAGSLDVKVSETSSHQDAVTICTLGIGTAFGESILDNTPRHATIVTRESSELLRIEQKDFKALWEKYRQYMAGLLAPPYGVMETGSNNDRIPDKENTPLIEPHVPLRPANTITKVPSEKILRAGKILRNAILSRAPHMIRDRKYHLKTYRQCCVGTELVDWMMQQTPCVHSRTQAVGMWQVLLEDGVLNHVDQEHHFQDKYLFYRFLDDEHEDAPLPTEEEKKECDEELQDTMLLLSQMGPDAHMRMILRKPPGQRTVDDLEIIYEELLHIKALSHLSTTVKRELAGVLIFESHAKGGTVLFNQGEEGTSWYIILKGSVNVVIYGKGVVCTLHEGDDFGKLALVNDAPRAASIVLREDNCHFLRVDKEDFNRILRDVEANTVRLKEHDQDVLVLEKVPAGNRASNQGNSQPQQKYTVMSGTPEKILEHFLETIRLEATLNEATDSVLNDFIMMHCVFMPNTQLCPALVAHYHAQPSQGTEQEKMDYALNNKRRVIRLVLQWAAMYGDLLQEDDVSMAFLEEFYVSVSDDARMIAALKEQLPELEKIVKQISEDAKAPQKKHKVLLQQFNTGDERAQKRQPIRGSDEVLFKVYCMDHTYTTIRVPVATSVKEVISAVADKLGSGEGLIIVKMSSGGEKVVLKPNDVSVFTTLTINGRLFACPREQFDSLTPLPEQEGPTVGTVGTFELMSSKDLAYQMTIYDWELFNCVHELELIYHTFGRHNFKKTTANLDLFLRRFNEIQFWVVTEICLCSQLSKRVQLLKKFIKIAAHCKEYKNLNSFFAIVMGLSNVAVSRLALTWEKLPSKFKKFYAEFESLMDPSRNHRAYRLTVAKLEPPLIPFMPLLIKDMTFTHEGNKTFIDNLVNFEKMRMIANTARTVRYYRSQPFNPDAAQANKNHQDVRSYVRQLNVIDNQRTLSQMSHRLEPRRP
Glucocorticoid receptor (Homo sapiens), sequence (P04150 whole entry, looked up): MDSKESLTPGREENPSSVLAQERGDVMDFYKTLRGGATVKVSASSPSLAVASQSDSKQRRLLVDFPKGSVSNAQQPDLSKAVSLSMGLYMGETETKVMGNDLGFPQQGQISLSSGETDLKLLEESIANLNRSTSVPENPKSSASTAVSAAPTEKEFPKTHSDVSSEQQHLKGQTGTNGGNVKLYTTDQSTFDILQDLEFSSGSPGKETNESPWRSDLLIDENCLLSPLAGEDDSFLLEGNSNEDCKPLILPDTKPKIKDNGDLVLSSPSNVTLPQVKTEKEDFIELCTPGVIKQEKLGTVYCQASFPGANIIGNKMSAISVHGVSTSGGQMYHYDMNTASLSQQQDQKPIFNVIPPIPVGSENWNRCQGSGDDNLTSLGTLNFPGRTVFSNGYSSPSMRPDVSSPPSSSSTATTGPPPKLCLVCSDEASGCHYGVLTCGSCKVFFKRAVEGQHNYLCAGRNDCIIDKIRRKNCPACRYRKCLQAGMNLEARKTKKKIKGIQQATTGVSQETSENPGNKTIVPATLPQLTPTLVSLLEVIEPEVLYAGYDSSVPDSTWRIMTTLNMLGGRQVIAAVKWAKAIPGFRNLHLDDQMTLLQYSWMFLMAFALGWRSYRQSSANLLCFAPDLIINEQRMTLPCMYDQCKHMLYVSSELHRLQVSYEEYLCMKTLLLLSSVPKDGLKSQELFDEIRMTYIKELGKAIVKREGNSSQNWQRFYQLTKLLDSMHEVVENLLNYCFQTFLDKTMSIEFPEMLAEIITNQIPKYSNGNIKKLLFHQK
DNA polymerase eta (Homo sapiens), sequence (Q9Y253 whole entry, looked up): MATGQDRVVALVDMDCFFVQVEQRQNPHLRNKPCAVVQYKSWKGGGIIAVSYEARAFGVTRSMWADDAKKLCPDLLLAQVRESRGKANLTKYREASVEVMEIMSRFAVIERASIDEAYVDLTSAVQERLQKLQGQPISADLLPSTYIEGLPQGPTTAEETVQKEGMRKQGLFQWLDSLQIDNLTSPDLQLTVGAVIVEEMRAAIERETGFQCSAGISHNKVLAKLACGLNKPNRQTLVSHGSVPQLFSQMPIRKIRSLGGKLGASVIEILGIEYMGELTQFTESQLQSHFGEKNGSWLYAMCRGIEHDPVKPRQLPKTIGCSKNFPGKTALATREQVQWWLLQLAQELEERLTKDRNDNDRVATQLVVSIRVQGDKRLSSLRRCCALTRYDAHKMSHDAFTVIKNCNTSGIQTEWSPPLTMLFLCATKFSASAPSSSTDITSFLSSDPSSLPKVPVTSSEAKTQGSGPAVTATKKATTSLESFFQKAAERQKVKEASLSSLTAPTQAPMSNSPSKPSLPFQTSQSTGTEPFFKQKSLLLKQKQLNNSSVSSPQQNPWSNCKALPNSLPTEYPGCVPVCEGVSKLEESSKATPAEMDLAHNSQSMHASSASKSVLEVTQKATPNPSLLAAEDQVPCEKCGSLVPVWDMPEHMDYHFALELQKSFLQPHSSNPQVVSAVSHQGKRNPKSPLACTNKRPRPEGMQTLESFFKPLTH
DNA polymerase kappa (Homo sapiens), sequence (Q9UBT6 whole entry, looked up): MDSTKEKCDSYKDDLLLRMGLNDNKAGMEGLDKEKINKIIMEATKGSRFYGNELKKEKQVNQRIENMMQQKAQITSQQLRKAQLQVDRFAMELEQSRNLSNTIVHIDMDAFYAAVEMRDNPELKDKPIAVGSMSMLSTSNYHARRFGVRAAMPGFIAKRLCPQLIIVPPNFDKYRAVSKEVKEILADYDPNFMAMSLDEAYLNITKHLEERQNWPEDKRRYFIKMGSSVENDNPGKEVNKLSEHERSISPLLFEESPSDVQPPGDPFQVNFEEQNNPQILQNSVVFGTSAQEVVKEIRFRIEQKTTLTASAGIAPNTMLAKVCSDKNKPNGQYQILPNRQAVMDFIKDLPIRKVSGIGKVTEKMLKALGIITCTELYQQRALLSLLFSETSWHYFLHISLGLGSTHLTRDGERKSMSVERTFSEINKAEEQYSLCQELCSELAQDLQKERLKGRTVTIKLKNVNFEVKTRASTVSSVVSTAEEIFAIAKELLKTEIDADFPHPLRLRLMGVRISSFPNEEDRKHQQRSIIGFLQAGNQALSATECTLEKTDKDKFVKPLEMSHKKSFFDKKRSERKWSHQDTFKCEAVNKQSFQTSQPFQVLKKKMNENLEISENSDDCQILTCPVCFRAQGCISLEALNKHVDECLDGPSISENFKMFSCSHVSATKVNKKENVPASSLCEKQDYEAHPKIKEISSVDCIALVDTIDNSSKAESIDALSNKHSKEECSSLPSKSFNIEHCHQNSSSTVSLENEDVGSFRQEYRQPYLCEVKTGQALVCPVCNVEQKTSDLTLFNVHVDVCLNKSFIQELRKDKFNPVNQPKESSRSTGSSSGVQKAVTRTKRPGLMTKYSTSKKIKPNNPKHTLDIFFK

COC(=O)C1=C(c2ccc3ccccc3c2)C[C@@H]2CC[C@H]1N2C(=O)NC1CC1
inactive: Potency [1] | Potency [2] | Potency [3] | Potency [4] | outcome [5] | Potency [6]

Cc1ccc(C)c(Cn2c(C(=O)O)c(C=O)c3ccccc32)c1
inactive: Potency [1] | Potency [2] | activation [3] 10% [at 17.1 µM, percent relative to cAMP agonist control] | activity change, negative = inhibition [4] 3.6% [at 12.7 µM] | activity change, negative = inhibition [5] -5.1% [at 30.8 µM] | activation [6] 9.64% [at 30.8 µM]

O=C1Nc2ccccc2/C1=C/c1nc2ccccc2c(=O)n1-c1ccc(O)cc1
inactive: Potency [2] | activation [3] 2.57% [at 17.1 µM, percent relative to cAMP agonist control] | activity change, negative = inhibition [4] 0.205% [at 12.7 µM] | activity change, negative = inhibition [5] -7.19% [at 30.8 µM] | activation [6] 1.32% [at 30.8 µM]
active: Potency [1] 35.5 µM

COC(=O)c1cn(C(=O)c2cccc3ccccc23)c2ccccc12
inactive: Potency [1] | Potency [2] | Potency [3] | Potency [4] | outcome [5]

CCCCn1c(O)c(C=NCCN2CCCCC2)c(=O)[nH]c1=O
inactive: outcome [7] | activity change, negative = inhibition [8] -9.1% | outcome [9] | Potency [10] > 20.6 µM | Potency [1] | Potency [2] | Potency [3] | outcome [5] | Potency [6]
active: Potency [4] 75.7 µM

COc1ccc(N=Cc2c(O)n(Cc3ccccc3)c(=S)[nH]c2=O)c(OC)c1
inactive: Potency [1] | Potency [4] | outcome [5] | Potency [6]
active: Potency [2] 79.4 µM | Potency [3] 100 µM

O=C(O)CC1OCC=C2CN3CCC45C6=CC(=O)C(=O)C([N+](=O)[O-])=C6NC4C1C2CC35 (stereo not drawn)
inactive: Potency [1] | Potency [2] | Potency [3] | Potency [4] | outcome [5] | Potency [6]

O=Cc1c(C(=O)O)n(Cc2ccc(Cl)cc2)c2ccccc12
inactive: Potency [1] | Potency [2] | Potency [3] | outcome [5]
active: Potency [4] 42.6 µM | Potency [6] 15.8 µM

Cc1cc(/C=C2/C(=O)NC(=O)N(Cc3ccco3)C2=O)c(C)n1-c1ccccc1O
inactive: Potency [2] | activation [3] 11.8% [at 17.1 µM, percent relative to cAMP agonist control] | activity change, negative = inhibition [5] -13.1% [at 30.8 µM] | activation [6] 17.9% [at 30.8 µM]
active: Potency [1] 44.7 µM | Potency [4] 0.19 µM

Cc1c2cnn(CC(=O)N3CCC4(CC3)OCCO4)c(=O)c2c(C)n1Cc1ccc(F)cc1
inactive: Potency [1] | Potency [2] | Potency [3] | Potency [4] | outcome [5]

CCc1nc2ccccc2c(=O)n1-c1ccccc1OC
inactive: Potency [1] | Potency [2] | Potency [3] | outcome [5] | Potency [6]
active: Potency [4] 33.8 µM

Cc1ccc(CN2CCCN(Cc3ccccc3C)S2(=O)=O)cc1
inactive: Potency [1] | Potency [2] | Potency [3] | Potency [4] | outcome [5] | Potency [6]

CC[C@@H]1c2ccccc2[C@@H]2CC[C@H]1N2c1ccccc1
inactive: Potency [1] | Potency [2] | activation [3] 4.18% [at 17.1 µM, percent relative to cAMP agonist control] | activity change, negative = inhibition [4] -6.37% [at 12.7 µM] | activity change, negative = inhibition [5] -4.57% [at 30.8 µM] | activation [6] -4.47% [at 30.8 µM]

CCOC(=O)[C@]12Cc3cc(OC)ccc3[C@H]1N(Cc1ccccc1)C(=O)c1cc(F)c(F)cc12
inactive: Potency [1] | Potency [2] | Potency [3] | Potency [4] | outcome [5]

COc1ccc(C(=O)C2CN(C)CC2c2ccc(Cl)cc2)cc1 (stereo not drawn)
inactive: Potency [1] | Potency [2] | activation [3] 2.15% [at 17.1 µM, percent relative to cAMP agonist control] | activity change, negative = inhibition [4] -16.3% [at 12.7 µM] | activity change, negative = inhibition [5] 7.3% [at 30.8 µM] | activation [6] 27.2% [at 30.8 µM]

CCOC(=O)[C@]12Cc3ccccc3[C@H]1N(C1CCCCC1)C(=O)c1cc(OC)ccc12
inactive: Potency [1] | Potency [2] | Potency [3] | Potency [4] | outcome [5]

O=C1NC(=O)N(Cc2ccco2)C(=O)/C1=C\c1ccc(-c2ccc(F)cc2)o1
active: Potency [11] 42.3 µM | Potency [12] 47.8 µM | Potency [1] 22.4 µM
inactive: Potency [2] | activation [3] -0.903% [at 17.1 µM, percent relative to cAMP agonist control] | activity change, negative = inhibition [4] -6.14% [at 12.7 µM] | activity change, negative = inhibition [5] -21.9% [at 30.8 µM] | activation [6] 11.1% [at 30.8 µM]

Cc1cccc(N2C(=O)NC(=O)/C(=C\c3cc(C)n(-c4sc5c(c4C#N)CCCC5)c3C)C2=O)c1C
active: Potency [1] 30.1 µM
inactive: Potency [2] | Potency [3] | outcome [5]

Source: PubChem BioAssay (NCATS)
